# PubChem BioAssay (NCI)
# Where “and” joins values, the source holds several entries; their conditions need not be identical. Equal values may be shown once. About 83,000 compounds went through this panel and 20% of them were active in at least one assay; those are over-represented in the sample as a whole.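 Negative percent growth values reflect cell death: -40 means 40% of the cells present at the start died, and -100 means all died.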 Calls of active or inactive are those of the source. Where a SMILES comes first, the peptide text is derived from it. [ ]: non-standard residue; d: D form. ξ: configuration not given here. ξV = CC(C)C(N)C(=O)O
# System: NCI-H460 lung
# Test: NCI-60 one-dose screen, 48 h (100 = growth as untreated, 0 = no growth, -100 = all killed)
# Settings: 0.0025 µM
# Procedure: Growth inhibition of the NCI-H460 human Non-Small Cell Lung tumor cell line is measured as a screen for anti-cancer activity. Cells are grown in 96 well plates and exposed to the test compound for 48 hours. Compounds are tested at a single concentration, which is 10^-5 M for most compounds. The reported endpoint is percent growth (GI% or GIPRCNT), where numbers from 0 - 100% represent growth inhibition, and numbers from -100% - 0 represent cell death. For example, a value of 40 represents 60% growth inhibition. A value of 0 means no net growth occurred over the course of the experiment. A value of -40 indicates 40% of cells at the beginning of the experiment died by the end of the experiment. A value of -100 means all cells are dead at the end of the experiment.
# NCI-60 Human Tumor Cell Lines Screen was performed using the standard one-dose NCI protocol, which is described in more detail at https://dtp.cancer.gov/discovery_development/nci-60/default.htm.
# Compounds with GIPRCNT values below 10 were considered active. Activity score was based on GIPRCNT using the following formula: […]
# Score is 0 for GIPRCNT values of 100 or above, 50 for GIPRCNT values of 0, and 100 for GIPRCNT values of -100.
row,Compound,growth
1,COc1cccc2c1C(=O)c1c(O)c3c(c(O)c1C2=O)C[C@@](O)(C(=O)CO)C[C@@H]3OC1CC(N)C(O)C(C)O1 (stereo not given in full),73.4% (inactive)

# Same assay, conditions: 1 µM
row,Compound,growth
1,COc1cccc2c1C(=O)c1c(O)c3c(c(O)c1C2=O)C[C@@](O)(C(=O)CO)C[C@@H]3OC1CC(N)C(O)C(C)O1 (stereo not given in full),-31.1% (active)

# Same assay, conditions: 2.5 µM
row,Compound,growth
1,COc1cccc2c1C(=O)c1c(O)c3c(c(O)c1C2=O)C[C@@](O)(C(=O)CO)C[C@@H]3OC1CC(N)C(O)C(C)O1 (stereo not given in full),9.19% (active)

# Same assay, conditions: 10 µM
row,Compound,growth
1,CCO/C=C1\SC(=S)N(c2cccc(O)c2)C1=O,106% (inactive)
2,Cc1cc(NS(=O)(=O)c2ccc(N=Nc3cc(N=Nc4ccc(S(=O)(=O)Nc5cc(C)nc(C)n5)cc4)c4c(NC(=O)C(Cl)Cl)cccc4c3OC(=O)C(Cl)Cl)cc2)nc(C)n1 (tested in a mixture with another compound),109% (inactive) and 103% (inactive)
3,OCC(O)C(O)C(O)C(/C=N/Nc1ccccc1)=N/Nc1ccccc1 (stereo not given),89.9% (inactive)
4,CCN(CC)c1ccc(NC(C(=O)c2ccccc2)c2ccccc2)cc1 (stereo not given),80.4% (inactive)
5,COc1cccc2c1C(=O)c1c(O)c3c(c(O)c1C2=O)C[C@@](O)(C(=O)CO)C[C@@H]3OC1CC(N)C(O)C(C)O1 (stereo not given in full),0.571% (active)
6,Nc1nc(=S)c2ncn(C3OC(CO)C(O)C3O)c2[nH]1 (stereo not given),120% (inactive) and 9.3% (active)
7,O=c1ccn(C2CC(O)C(COC(c3ccccc3)(c3ccccc3)c3ccccc3)O2)c(=O)[nH]1 (stereo not given),91.2% (inactive)
8,Clc1cc(Cl)c(Cl)nn1,99% (inactive)
9,COC1OCC(O)C(O)C1O (stereo not given),104% (inactive)
10,CCCCCCCCCCSC(=N)N,23.8% (inactive)
11,CCCCCCCCCCCCCCCCCCOCC(COP(=O)([O-])OCC[N+](C)(C)C)OC (stereo not given),46.4% (inactive)
12,CN(C)C(=S)SC(=S)N(C)C,98.7% (inactive) and 91.3% (inactive)
13,CC(=O)OCC(OC(C)=O)C(OC(C)=O)C(OC(C)=O)C(OC(C)=O)C(/C=N/Nc1ccccc1)=N/Nc1ccccc1 (stereo not given),65.2% (inactive)
14,CC(=O)Nc1cc(C)ccc1C,106% (inactive)
15,CC[N+](CC)=c1ccc2nc3c(cc(N)c4ccccc43)oc-2c1,-57.4% (active)
16,Clc1ccc(/C=C/c2ccccn2)c(Cl)c1,95.2% (inactive)
17,NC1=C(Cl)C(=O)c2ccccc2C1=O,25.3% (inactive)
18,Nc1ccc2cc3ccc(N)cc3nc2c1,102% (inactive) and 0.17% (active)

row,Compound,growth
1,NNc1ccc2ccccc2c1,105% (inactive)
2,OCC1OC(n2cnc3c(=S)nc[nH]c32)C(O)C1O (stereo not given),113% (inactive) and 62% (inactive)
3,O=C(/C=C/c1ccccn1)c1ccccc1,26.5% (inactive)
4,Cc1nc(N=C(N)N)nc2ccc3ccccc3c12,-44.4% (active)
5,CCCCCCCCCCCC[N+](C)(C)Cc1ccccc1,71.9% (inactive)
6,CC(C)(C)CC(C)(C)c1ccc(OCCO)cc1,117% (inactive)
7,N=S(c1ccccc1[N+](=O)[O-])c1ccccc1[N+](=O)[O-],104% (inactive)
8,COc1ccc(CC(=O)c2ccc(O)cc2O)cc1,115% (inactive)
9,O=C(/C=C/c1cccnc1)c1ccccc1,87.6% (inactive)
10,CC(C)C(NC(=O)CN)C(=O)O (stereo not given) (H-Gly-[ξV]-OH),113% (inactive) and 103% (inactive)
11,Oc1ccc(N=Nc2ccccn2)c(O)c1,8.17% (active)
12,O=C1NC(=O)c2cc([N+](=O)[O-])ccc21,105% (inactive)
13,CSC1SCC2C(=O)N(C)C(C(C)C)C(=O)OCC(NC(=O)c3cnc4ccccc4n3)C(=O)NC(C)C(=O)N(C)C1C(=O)N(C)C(C(C)C)C(=O)OCC(NC(=O)c1cnc3ccccc3n1)C(=O)NC(C)C(=O)N2C (stereo not given),4.33% (active)
14,CCCCCCCCCCCCSC(=NC)NC,4.19% (active) and 42.7% (inactive)
15,CCCCCC(C)c1ccc(O)c(C)c1 (stereo not given),107% (inactive)
16,O=C(O)COc1ccc(OCC(=O)O)cc1,-17.8% (active)
17,CS(=O)(=O)OC1CC(n2ccc(=O)[nH]c2=O)OC1COC(c1ccccc1)(c1ccccc1)c1ccccc1 (stereo not given),112% (inactive)
18,COC(=O)C1C(O)C(C)C(O)C(C)C=C(C)C2=C3C(=C(C)C(=O)c4c(O)c(c(C)c(OC(C)=O)c43)NC(=O)C(C)=C/C=C\C(C)C(O)C(C)C1O)OCO2 (stereo not given),114% (inactive)

# Same assay, conditions: 100 µM
row,Compound,growth
1,O=c1ccn(C2CC(O)C(COC(c3ccccc3)(c3ccccc3)c3ccccc3)O2)c(=O)[nH]1 (stereo not given),39.4% (inactive)
